# Test system: Plasmodium falciparum Sir2 (PF13_0152, Sir2A)
# Assay: pfSir2 binders on small-molecule microarrays, primary screen, biochemical, small-molecule microarray, 635 nm fluorescence (AID 1098);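 further: score merges spot fluorescence intensity with its signal-to-noise ratio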
# Details: small-molecule microarray binding, fluorescence 635 nm; higher = more signal
row,SMILES,composite z-score
1,COc1ccccc1CN1C(=O)c2ccccc2[C@@H](C(=O)NCC(C)C)[C@@H]1c1ccc(CO)cc1,1.05
2,COC(=O)C(CC#Cc1ccc2c(c1)[C@]1(C(=O)N2)[C@H](c2ccc(O)cc2)N2[C@H](c3ccccc3)[C@H](c3ccccc3)OC(=O)[C@H]2[C@@H]1C(N)=O)C(=O)OC,-0.532
3,CCCC[C@@H](O)C1=C(COc2ccccc2)Cn2c(=O)n(-c3ccccc3)c(=O)n2[C@H]1CO,-0.229
4,NC(=O)[C@H]1[C@@H]2C(=O)O[C@@H](c3ccccc3)[C@@H](c3ccccc3)N2[C@@H](c2ccc(O)cc2)[C@]12C(=O)Nc1ccc(C#CC3(O)CCCCCC3)cc12,1.37
5,CCCN1C(=O)[C@@]2(Cc3ccccc3)N=C(c3ccc(OCCCO)cc3)O[C@H]2c2ccccc21,1.61
6,COC(=O)[C@@]1(Cc2ccc(OC)cc2)[C@H]2c3cc(C(=O)N4CCCC4)n(CCc4ccc(O)c(OC)c4)c3C[C@H]2CN1C(=O)c1ccccc1,-0.0995
7,COCCOC(=O)N1C(=O)[C@@]2(c3cc(C#Cc4ccc(OC)cc4)ccc31)[C@H](C(=O)N1CCc3cc(OC)c(OC)cc3C1)[C@H]1C(=O)O[C@H](c3ccccc3)[C@H](c3ccccc3)N1[C@@H]2c1ccc(OCCO)cc1,-0.352
8,C[N+](C)(C)CCCCCCNC(=O)[C@@H]1C[C@@H]2C(=O)NCC(=O)N2[C@@H]1c1ccc(O)cc1,1.43
9,COCCCNC(=O)[C@]1(CCS(=O)(=O)c2ccccc2)N=C(c2ccc(OCCCO)cc2)O[C@@H]1c1ccccc1,1.86
10,C[C@@]1([C@@H](NC(=O)c2cccs2)c2ccc(-c3ccccc3)cc2)C[C@H]1C1CCCCC1,0.385
11,COc1cccc(C[C@H]2C[C@@H](CO[Si](C(C)C)(C(C)C)C(C)C)N3C(=O)[C@]4(C(C)=O)O[C@]23[C@H]2C(=O)N(C)C(=O)[C@H]24)c1,0.817
12,[N-]=[N+]=Nc1ccccc1[C@@H]1OC(c2ccc(OCCCO)cc2)=N[C@]1(CCS(=O)(=O)c1ccccc1)C(=O)NCc1ccccc1,1.29
13,C=CC[C@@]1(C(=O)NCCN2CCOCC2)N=C(c2ccc(OCCCO)cc2)O[C@@H]1c1ccccc1,1.28
14,COC(=O)C(CC#Cc1ccc2c(c1)[C@]1(C(=O)N2)[C@H](c2ccc(OCCO)cc2)N2[C@H](c3ccccc3)[C@H](c3ccccc3)OC(=O)[C@H]2[C@@H]1C(=O)O)C(=O)OC,1.78
15,COC(=O)c1ccc(OC)c(/C=C\CC(CCc2ccccc2)OC(C)=O)c1 (configuration not stated),-0.388
16,COCC1=C([C@H](O)CCc2ccccc2)[C@H](CO)[C@@H]2C(=O)N(C)C(=O)[C@@H]2C1,-0.129
17,COc1cc(NN2C(C(O)c3ccc(I)cc3)C=CC3C(=O)N(C)C(=O)C32)cc(OC)c1OC (configuration not stated),0.719
18,CC(C)N1C(=O)c2ccccc2[C@](C)(C(=O)O)[C@@H]1c1ccc(CO)cc1,0.738
19,NC(=O)NCC#Cc1ccc2c(c1)[C@]1(C(=O)N2)[C@H](c2ccc(O)cc2)N2[C@H](c3ccccc3)[C@H](c3ccccc3)OC(=O)[C@H]2[C@@H]1C(N)=O,0.855
20,CCCCC(CC)C(O)C1C=CC2C(=O)NC(=O)C2N1Nc1ccccn1 (configuration not stated),0.768
21,COC(=O)[C@@]1(Cc2ccccc2)[C@H]2c3cc(C(=O)N4CCCC4)n(Cc4ccc(OC(F)(F)F)cc4)c3C[C@H]2CN1C(=O)c1ccccc1,0.716
22,C=C(COC)C(=O)CC[C@H](OC(=O)c1ccccc1-c1ccccc1C(=O)O)c1ccc(OCCO)cc1,1.53
